The whole screen tested about 47,000 compounds, of which about 2,500 (5.3%) were called active. For the sample, actives were picked, then their nearest neighbours and some compounds at random. Values without a mark were called inactive. No stated cut-off is given here; in the data, active means inhibition above about 30%; inactive means the rest.
biological target: Ubiquitin carboxyl-terminal hydrolase 30 (Homo sapiens) (UniProt Q70CQ3); assay: blocks human USP30 ubiquitin-rhodamine cleavage (AID 1645860); conditions: purified USP30, Ub-rhodamine cleavage fluorescence; at 25 µM; stronger effect = higher value
Sequence (Q70CQ3 whole entry, looked up): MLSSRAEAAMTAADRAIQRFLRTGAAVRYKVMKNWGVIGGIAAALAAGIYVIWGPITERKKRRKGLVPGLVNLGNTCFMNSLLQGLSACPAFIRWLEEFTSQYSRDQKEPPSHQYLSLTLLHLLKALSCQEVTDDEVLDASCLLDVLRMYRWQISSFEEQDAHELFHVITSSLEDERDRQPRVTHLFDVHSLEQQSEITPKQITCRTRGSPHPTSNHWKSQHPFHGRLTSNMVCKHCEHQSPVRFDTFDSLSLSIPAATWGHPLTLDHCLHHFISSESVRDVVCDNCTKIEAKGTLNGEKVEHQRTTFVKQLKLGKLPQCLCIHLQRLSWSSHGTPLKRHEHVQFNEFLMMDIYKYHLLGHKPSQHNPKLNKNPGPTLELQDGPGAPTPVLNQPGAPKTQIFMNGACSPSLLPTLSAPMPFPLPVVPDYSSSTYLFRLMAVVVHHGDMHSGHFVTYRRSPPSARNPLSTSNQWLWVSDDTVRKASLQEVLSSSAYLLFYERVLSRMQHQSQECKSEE

SMILES	inhibition
Cc1cc2n(n1)CCCN2C(=O)CCC(=O)Nc1ccc(F)cc1F	-24.2%
Cc1nc2cccnc2nc1C	-39.7%
CN(CCc1ccccn1)CC(=O)N1CCc2ccccc21	-0.887%
Cc1nc(C2CCN(C(=O)C(C)(C)C)CC2)cc(N2CC3(CCOCC3)OC2=O)n1	6.69%
Cc1c(Cl)cccc1NC(=O)CCn1cnc2ccccc2c1=O	74% (active)
O=C(NC1CCCC1)c1csc(C(=O)N2CCCC2)n1	3.97%
CNC(=O)c1cc(-c2ccccc2)c(N2CCOCC2)s1	-0.0877%
CNc1nc(C2CCCN(C(=O)C3CCCCC3)C2)nc2c1CNCC2 (stereo unspecified)	-11.2%
Cc1ccc(CC(=O)N2CCN(C(=O)c3cc(-c4ccccn4)n[nH]3)CC2)cc1	4.03%
O=C(NCc1ccc2c(c1)OCO2)c1cc2c(s1)CS(=O)(=O)C2	34.4% (active)
Cc1c(S(=O)(=O)N2CCCCC2)c(C)n(C)c1-c1nnc(C2CCC2)o1	3.55%
CCOc1ncccc1C(=O)OCC(=O)c1ccc2c(c1)-c1ccccc1C2	-153%
Cc1ccccc1CNC(=O)N1CCC2(CC1)NC(=O)[C@H]1CN(c3ncccn3)C[C@H]12	25.7%
Cc1cccc(S(=O)(=O)NCCc2cn(C)c3ncccc23)c1	-9.95%
Cc1cccc2c1N(C(=O)Nc1ccc(OCc3ccccc3)cc1)CCC2	16.1%
O=C(CCN1C(=O)c2cccnc2Sc2ccccc21)Nc1cc(F)ccc1F	14.9%
Cc1nc(-c2ccc(C)c(S(=O)(=O)NC3CCCC3)c2)cs1	-1.27%
CC(CNC(=O)c1csc(C(=O)N2CCCC2)n1)c1ccccc1 (stereo unspecified)	-12%
Cc1ccc(CNC(=O)CCCn2c(=O)c3sccc3n(CC(=O)OCc3ccccc3)c2=O)cc1	70.7% (active)
Cc1cc(O)c(=O)cc2c1C[C@H]1CC(C)(C)/C=C/C[C@@]3(C)Oc4cc(=O)c(O)cc(C)c4C[C@@H]3C[C@H](O)[C@]1(C)O2	-161%
COc1ccc(NC(=O)CSc2cn(CC(=O)N3CCCC3)c3ccccc23)cc1	18.7%
COC[C@H]1C[C@@H]2CN(S(=O)(=O)c3ccc(F)cc3)C(C)[C@H]1N2C (stereo partly specified)	-8.47%
COc1ccc(NC(=O)Cc2noc(-c3cccc(OC)c3)n2)cc1	-26.6%

SMILES	inhibition
CSc1cccc(NC(=O)CCc2ccc3nc[nH]c3c2)c1	-0.451%
Cn1cc(-c2cnc3n2CCC32CCN(S(=O)(=O)c3cccc(F)c3)CC2)cn1	-1.9%
CCOc1nc(-c2ccc(Cl)cc2Cl)nc2ccccc12	13.4%
Cc1ccc(Nc2nc(O)c(CC(=O)Nc3ccc(C(C)C)cc3)s2)cc1C	0.202%
Cc1ccc(Cn2cc(-c3noc(-c4ccccn4)n3)nn2)cc1	15%
O=C(Cn1cnc2c(sc3ccccc32)c1=O)Nc1ccc2c(c1)OCCO2	-498%
CC(C)(C)c1ccc(Oc2ccc(NC(=O)c3ccc4c(c3)CCO4)cn2)cc1	34.9% (active)
COCCn1cnc2nnc3ccc(C(=O)NC(C)C)cc3c21	-9.87%
COc1cccc(-c2nnc(-c3ccc(-n4ccnc4)nc3)o2)c1	-12.7%
O=C(NCc1ccc2c(c1)OCO2)C1=CCN(Cc2ccccc2)CC1	-38.4%
CCCCCCSc1ncnc2c1sc1nc(-c3ccccc3)c3c(c12)CC(C)(C)OC3	-3.25%
OCc1ccccc1-c1cnc2sc(NCCc3ccccn3)nn12	16.3%
Cc1ccc(F)cc1NC(=O)CN(C)Cc1ccc2c(c1)OCO2	-0.987%
CC(C)NC(=O)CN1C(=O)CC(C)Sc2ccc(S(=O)(=O)N3CCCCC3)cc21 (stereo unspecified)	86.3% (active)
CCN1C(=O)CCc2cc(NC(=O)Cc3ccc(OC)c(Cl)c3)ccc21	-7.67%
CCOc1ccccc1N1CCN(C(=O)c2snc(-c3ccncc3)c2N)CC1	1.69%
COc1cccc(C(=O)N[C@@H]2C[C@@H](Oc3ccccc3)[C@H](O)[C@H]2O)c1	26.7%
O=C(COc1ccccc1Cl)NCC(c1ccco1)N1CCOCC1 (stereo unspecified)	-52.2%
Cc1ccc(Cc2nc(CC(=O)Nc3ccc(F)cc3F)n[nH]2)cc1	-1.22%
Cn1cc(CCNC(=O)Nc2cc(F)ccc2F)c2cccnc21	-16.4%
CC(C(=O)N1c2ccccc2NC(=O)C1(C)C)N1CCCC1c1ccc2c(c1)OCCO2 (stereo unspecified)	-221%
CC(C)C(=O)N1CCN(C(=O)Cc2ccccc2)CC2(CC(=O)N(C)C2)C1 (stereo unspecified)	17%
Cc1nn(-c2ccc(F)cc2F)c2c1C(C(=O)c1cc3ccccc3o1)CC(=O)N2 (stereo unspecified)	33.3% (active)

SMILES	inhibition
Cc1nn(-c2cccc(F)c2)c2c1C(C(=O)c1cc3ccccc3o1)CC(=O)N2 (stereo unspecified)	2.53%
Cc1cc(NC(=O)COC(=O)c2cccc(C)c2O)ccc1Br	6.49%
CC(=O)Nc1onc(C)c1-c1ccc(C)c(S(=O)(=O)Nc2ccccc2)c1	-17.6%
Cc1ccc(Cn2cc(-c3noc(-c4ccc[nH]4)n3)nn2)cc1	65% (active)
O=C(Nc1nnc(-c2cccs2)o1)C1CCCCC1	10.9%
Cc1c(C(=O)O)[nH]c2ccccc12	-68.1%
CC(C)Cc1cc(C(=O)N2CCOC(c3nccnc3N)C2)n(C)n1 (stereo unspecified)	10.1%
O=C(Nc1c(C(=O)N2CCOCC2)oc2ccccc12)c1ccccc1F	10.2%
CN(CCc1ccccc1)c1nccc(N2CCN(C(=O)c3csc(-c4cccnc4)n3)CC2)n1	51.1% (active)
O=C(CSc1ccc2nnc(-c3ccccc3)n2n1)N1CCCc2ccccc21	51.5% (active)
Cc1ccccc1NC(=O)Cc1csc2nc(-c3ccc(F)cc3)cn12	88.4% (active)
CC(C)c1nc2oc3c(N4CCN(CCO)CC4)ncnc3c2c2c1CCC2	18.4%
COc1ccc(CCNC(=O)CSc2cn(CCNC(=O)c3ccccc3C)c3ccccc23)cc1OC	36.5% (active)
CC(C)c1noc(-c2ccc(OCC(=O)Nc3ccccc3Br)cc2)n1	30.7% (active)
CC(=O)c1cccc(Nc2c(C(=O)N3CCCC3)cnc3nc(C)ccc23)c1	-35.8%
CCN1Cc2c(C(=O)NCCC(C)C)ncn2-c2ccccc2S1(=O)=O	-4.42%
Cc1nc(-c2ccc(C)c(S(=O)(=O)NCc3ccccc3Cl)c2)cs1	34.4% (active)
C=C1C(=O)O[C@H]2C=C(C)C=C[C@@]3(C)CC[C@@]1(O)[C@H]23	7.94%
C=C(NC(=O)C(=C)NC(=O)c1csc(C2=N[C@@H]3c4csc(n4)[C@H]4NC(=O)c5csc(n5)[C@H]([C@](C)(O)[C@@H](C)O)NC(=O)C5CSC(=N5)/C(=C/C)NC(=O)C([C@@H](C)O)NC(=O)c5csc(n5)[C@]3(CC2)NC(=O)[C@H](C)NC(=O)C(=C)NC(=O)[C@H](C)NC(=O)C([C@@H](C)CC)NC2C=Cc3c(C(C)O)cc(nc3[C@H]2O)C(=O)OC4C)n1)C(N)=O (stereo partly specified)	-88.3%
N#Cc1ccc(NC(=O)Nc2cccn(Cc3ccccc3F)c2=O)cc1	11.4%
O=C(Cn1cccc(-c2nc(-c3ccccc3)no2)c1=O)Nc1ccccc1F	-12.8%
COCCN1C(=O)Cc2c(C)nc(C3(C)CCCN(c4cc(C)ncn4)C3)nc21 (stereo unspecified)	-104%
COc1ccc(NS(=O)(=O)c2cc(NC(=O)CC(=O)c3ccc([N+](=O)[O-])cc3)ccc2C)cc1	29.7%

SMILES	inhibition
Cc1ccc(NC(=O)c2ccc3c(c2)N(S(C)(=O)=O)CC3)cc1C	-53.8%
COC(=O)c1cc(NC(=O)c2cccnc2)ccc1N1CCOCC1	-17.6%
CCOCCCNc1ncnc2c1sc1nc(N3CCOCC3)c3c(c12)CC(C)(C)OC3	-0.00409%
CN(CC(=O)Nc1ccc(F)cc1Cl)Cc1ccc2c(c1)OCO2	-9.47%
O=C(CCc1nnc2n(CCc3ccccc3)c(=O)c3ccccc3n12)NCCN1CCCC1	13.2%
O=C(Nc1ccc(N2CCN(C3CCCC3)C2=O)nc1)c1cccnc1	-14.2%
CCOc1ccccc1NC(=O)Nc1cc(-c2nc3ccccc3o2)ccc1OC	58.5% (active)
CCCc1cc(=O)oc2cc(OCC(=O)NCc3ccc(OC)cc3)ccc12	62.1% (active)
Cc1cc(C)n(-c2ccc(C(=O)Nc3ccccc3C(C)C)nn2)n1	34.9% (active)
N#Cc1ccccc1Cn1c(=O)n(CCCC(=O)NCc2ccc(F)cc2)c(=O)c2ccccc21	20.9%
Oc1cccc2nc3c(O)cccc3nc12	55.9% (active)
COc1ccc(OCC(=O)Nc2noc(-c3ccccc3)n2)cc1	24.4%
COc1cccc(NC(=O)CSc2nc(-c3ccco3)nc3cc(=O)[nH]n23)c1	-50.3%
COc1cccc(N2CCN(C(=O)Nc3ccc4c(c3)NC(=O)CO4)CC2)c1	69.6% (active)
O=C1COc2ccccc2N1Cc1noc(-c2ccccc2)n1	11.5%
COc1cc(C)c(CN2CCC(c3cc(=O)[nH]c(C)n3)C2)cc1C (stereo unspecified)	8.61%
CCN1C(=O)c2c(C(=O)NC3CC3)ncn2CC1(C)C(=O)NC1CCCC1 (stereo unspecified)	9.61%
CCOc1ccc(N(CC(=O)Nc2ccc(S(=O)(=O)Nc3cc(C)ccc3C)cc2)S(C)(=O)=O)cc1	1.87%
COc1ccc2[nH]c3c(c2c1)CCN1C(=O)N([C@@H](C)C(=O)NCC(=O)O)C(=O)[C@]31C	-8.05%
CSc1ncccc1C(=O)Nc1ccnn1C(C)c1ccncc1 (stereo unspecified)	-23%
O=C(Cc1ccccc1)N1CCN(c2ccc(N3CCCC3)nn2)CC1	-15.8%
CC(C)(C)c1ccc(-c2nnc3n2-c2ccccc2SC3)cc1	56.7% (active)

— PubChem BioAssay AID1645860 (Buhrlage Lab, Dana-Farber Cancer Institute and Novartis …, 2021)
